A short description of assay [1]: CEETOX_H295R_TESTO: CeeTox H295R High-throughput Steroidogenesis Assay for Testosterone (TESTO) (AID 2283457).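 For AC50: cells exposed to chemicals for 48 h before medium collection.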 The settings on record: actives raise or lower the signal. In short, it runs like this: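 Testosterone synthesis is assessed in human adrenocortical H295R cells after 48 h of chemical exposure, using HPLC-MS/MS of extracted medium. Activity is fitted in both directions against DMSO control.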

Read-out in assay [2]: CFLAR gene, CFLAR (gene 8837)
The assay can be described thus: LTEA_HepaRG_CFLAR: Life Technologies and Expression Analysis (LTEA) Assay for CFLAR gene using HepaRG (AID 2283455). The settings on record: mRNA level, 48 h; actives raise or lower the signal. In short, it runs like this:
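Gain- or loss-of-signal changes in CFLAR transcript were fitted bidirectionally relative to 0.5% DMSO. Cells (HepaRG, duplicate wells) were dosed for 48 h across eight half-log concentrations topping at 100 uM; quantitation by TaqMan qRT-PCR.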

Read-out in assay [3]: Forkhead box O1 (FOXO1), FOXO1 (gene 2308)
Description: LTEA_HepaRG_FOXO1: Life Technologies and Expression Analysis (LTEA) Assay for Forkhead box O1 (FOXO1) using HepaRG (AID 2283456). The note with it: mRNA level, 48 h; actives raise or lower the signal. In short, it runs like this:
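Using one lot of HepaRG hepatic cells kept in 0.5% DMSO, the team applied test chemicals in duplicate, half-log dilutions from 100 uM, for 48 h. Expression, normalised to ACTB/GAPDH/POLR2A, was compared with vehicle in either direction.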

Read-out in assay [4]: growth arrest and DNA damage 45 (GADD45A), GADD45A (gene 1647)
The assay can be described thus: LTEA_HepaRG_GADD45A: Life Technologies and Expression Analysis (LTEA) Assay for growth arrest and DNA damage 45 (GADD45A) using HepaRG (AID 2283458). The note with it: mRNA level, 48 h; actives raise or lower the signal. Summed up:
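Transcript induction or loss, quantified by TaqMan qRT-PCR against three housekeeping genes, is the read-out. HepaRG cells received chemicals for 48 h across eight half-log concentrations from 100 uM in 0.5% DMSO; gain and loss fitted relative to DMSO.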

Read-out in assay [5]: Forkhead box O3 (FOXO3), FOXO3 (gene 2309)
The assay can be described thus: LTEA_HepaRG_FOXO3: Life Technologies and Expression Analysis (LTEA) Assay for Forkhead box O3 (FOXO3) using HepaRG (AID 2283459). The note with it: mRNA level, 48 h; actives raise or lower the signal. Summed up:
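Gene-expression endpoint: FOXO3 transcript level by qRT-PCR in HepaRG cultures treated 48 h with chemicals up to 100 uM (half-log, 0.5% DMSO vehicle).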

Read-out in assay [6]: ABC Transporter (ABCB1), ABCB1 (gene 5243)
Description: LTEA_HepaRG_ABCB1: Life Technologies and Expression Analysis (LTEA) Assay for ABC Transporter (ABCB1) using HepaRG (AID 2283460). The note with it: mRNA level, 48 h; actives raise or lower the signal. Summed up: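 Human liver HepaRG line treated 48 h with up to 100 uM compound (eight half-log points, 0.5% DMSO); ABCB1 mRNA change fitted bidirectionally against DMSO controls.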

Read-out in assay [7]: growth arrest and DNA damage 45 (GADD45B), GADD45B (gene 4616)
The assay can be described thus: LTEA_HepaRG_GADD45B: Life Technologies and Expression Analysis (LTEA) Assay for growth arrest and DNA damage 45 (GADD45B) using HepaRG (AID 2283461). The settings on record: mRNA level, 48 h; actives raise or lower the signal. Summed up:
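Values are bidirectional concentration-response fits against 0.5% DMSO controls. Underlying data: qRT-PCR mRNA levels in human HepaRG liver cells treated 48 h in serum-free induction medium, eight concentrations topping at 100 uM.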

Read-out in assay [8]: ABC Transporter (ABCC3), ABCC3 (gene 8714)
The assay can be described thus: LTEA_HepaRG_ABCC3: Life Technologies and Expression Analysis (LTEA) Assay for ABC Transporter (ABCC3) using HepaRG (AID 2283462). The settings on record: mRNA level, 48 h; actives raise or lower the signal. Summed up: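 Differentiated HepaRG liver cells receive test chemicals at eight concentrations (max 100 uM) for 48 h. Expression of ABCC3 is quantified by qRT-PCR against ACTB, GAPDH and POLR2A, and activity is fitted in both directions against the DMSO control.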

Read-out in assay [9]: ABC Transporter (ABCB11), ABCB11 (gene 8647)
The assay can be described thus: LTEA_HepaRG_ABCB11: Life Technologies and Expression Analysis (LTEA) Assay for ABC Transporter (ABCB11) using HepaRG (AID 2283463). The note with it: mRNA level, 48 h; actives raise or lower the signal. In short, it runs like this:
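Using HepaRG cultures held in 0.5% DMSO, chemicals were tested at half-log dilutions from 100 uM for 48 h. Induction or suppression of ABCB11 mRNA, normalized to ACTB, GAPDH and POLR2A, was fitted bidirectionally against vehicle.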

Read-out in assay [10]: ABC Transporter (ABCC2), ABCC2 (gene 1244)
Description: LTEA_HepaRG_ABCC2: Life Technologies and Expression Analysis (LTEA) Assay for ABC Transporter (ABCC2) using HepaRG (AID 2283464). The note with it: mRNA level, 48 h; actives raise or lower the signal. In short, it runs like this: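 Gene expression of ABCC2 was determined by qRT-PCR in HepaRG cells exposed 48 h to chemicals (highest 100 uM, half-log dilutions). Activity was fitted in both directions relative to 0.5% DMSO vehicle.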

The source made the active and inactive calls. Rule for the calls: active = hit-call score of the fitted dose curve at least 0.9, where 1 is the maximum; inactive = score below 0.9.

Among the data in PubChem BioAssay (EPA / NIEHS) are outcome and AC50 values, retold here.

Take `Cc1cccc2c1ccc1ccccc12`: the molecule was classed as inactive in assay [1].
As for `O=C(c1ccccc1)c1ccccc1`, the molecule was classed as inactive in assay [2], in assay [3], in assay [4], in [5], in assay [6] and in [7]. For the same molecule, the outcome in assay [8], in [9] and in [10] was inactive.
With `CCC(C)c1ccccc1O` (stereo not drawn), the molecule was classed as inactive in assay [2], in [3], in [4], in assay [5], in assay [6] and in [7]. Further, the call in [8], in assay [9] and in [10] was inactive.
For `CCCCc1oc2ccccc2c1C(=O)c1cc(I)c(OCCN(CC)CC)c(I)c1`, the AC50 (as a rule, the concentration at which the activity in the assay is half-maximal) in assay [2] is 62.4 µM (active); in [4], 59.1 µM (active); in assay [7], 59.6 µM (active); in assay [8] it was 22.4 µM (active); in [9], 52.1 µM (active); in assay [10], 68.8 µM (active). For the same molecule, the outcome in [3], in [5] and in assay [6] was inactive.
Turning to `CC(C)(c1ccc(Oc2ccc(N)cc2)cc1)c1ccc(Oc2ccc(N)cc2)cc1`, the half-maximal activity concentration (AC50) in assay [1] was 0.334 µM (active).
On to `CS(=O)(=O)c1ccc([C@@H](CC2CCCC2)C(=O)Nc2cnccn2)cc1Cl`, for which the result in [2], in assay [3], in assay [5], in [7], in [8] and in [10] was inactive. For the same molecule, the AC50 in [4] is 9.92 µM (active).
Turning to `CCCCC=O`, the result in assay [2], in assay [3], in assay [4], in assay [5], in [6] and in [7] was inactive. Moreover, the call in assay [8], in assay [9] and in [10] was inactive.
Regarding `CN(Cc1cnc2nc(N)nc(N)c2n1)c1ccc(C(=O)N[C@@H](CCC(=O)O)C(=O)O)cc1`, the outcome in assay [2], in [3], in assay [4], in assay [5], in assay [6] and in [7] was inactive. Besides, the call in assay [8] and in assay [10] was inactive. In addition, the AC50 in assay [9] is 0.206 µM (active).
Consider `c1cc[nH]c1`, for which, in assay [1], the molecule was called inactive.
On the same count and under the same terms, the entry for `O=C(NCc1ncc(C(F)(F)F)cc1Cl)c1c(Cl)cccc1Cl` is “inactive”.
Take `CCCCCc1ccc(O)cc1`: in assay [1], the concentration at half-maximal activity (AC50) is 50 µM (active).
In the case of `Cc1[nH]nc2c1N=C(c1ccccc1Cl)c1cc([N+](=O)[O-])ccc1N2`, the concentration at half-maximal activity (AC50) in [2] was 12.9 µM (active); in assay [3], 5.4 µM (active); in assay [4], 88.8 µM (active); in [5], 12.6 µM (active); in assay [6] it was 0.742 µM (active); in [7], 4.57 µM (active). Moreover, the AC50 is 3.26 µM (active) in assay [8], 8.72 µM (active) in assay [9] and 31.9 µM (active) in assay [10].
Regarding `COc1cc([N+](=O)[O-])ccc1N`, the outcome in assay [1] was inactive.
Same read-out and setting: the result for `Oc1cc2ccccc2cc1O` reads “inactive”.
Regarding `O=C(CCCN1CCC(O)(c2ccc(Cl)cc2)CC1)c1ccc(F)cc1`, the call in [2], in [5] and in [7] was inactive. Further, the AC50 was 81.2 µM (active) in assay [3]; 75 µM (active) in [4]; 85.6 µM (active) in assay [6]; 50 µM (active) in assay [8]; 80.1 µM (active) in [9]; 80.7 µM (active) in [10].
For `O=C1NS(=O)(=O)c2ccccc21`, the outcome in assay [2], in [3], in assay [4], in assay [5], in [6] and in [7] was inactive. Further, the outcome in [8], in [9] and in assay [10] was inactive.
Consider `CC(C)CCOCCC(C)C`, for which, in assay [1], the call was inactive.
Take `N=C(N)c1ccc(OCCCCCOc2ccc(C(=N)N)cc2)cc1`: the AC50 in [2] was 30.5 µM (active); in assay [3], 43.8 µM (active); in assay [4], 4.21 µM (active); in assay [6] it was 4.87 µM (active); in assay [7], 7.1 µM (active); in assay [8], 3.46 µM (active). Also, the half-maximal activity concentration (AC50) in assay [9] was 4.37 µM (active); in [10], 25.6 µM (active). Also, in assay [5], the outcome was inactive.
As for `CCCCCCCCCCCCCCC`, the result in [2], in [3], in [4], in assay [5], in assay [6] and in assay [7] was inactive. Also, the molecule was called inactive in assay [8], in [9] and in assay [10].
On to `CCCCC(CC)C(=O)O` (stereo not drawn), for which the call in [2], in assay [4], in assay [5], in assay [6], in assay [7] and in [8] was inactive. In addition, the molecule was classed as inactive in assay [9] and in [10].
As to `CN(C)CCOC(c1ccccc1)c1ccccc1`, the result in assay [2], in assay [3], in assay [4], in [5], in assay [6] and in [7] was inactive. Also, the outcome in [8], in [9] and in assay [10] was inactive.
Turning to `CC(=O)Nc1ccc(O)cc1`, the molecule was classed as inactive in assay [2], in assay [3], in assay [4], in [5], in [6] and in [7]. Moreover, the outcome in assay [8], in assay [9] and in assay [10] was inactive.
Take `OCC(CO)(CBr)CBr`: the result in [2], in assay [3], in [4], in assay [5], in assay [6] and in [7] was inactive. Besides, the call in [8], in [9] and in assay [10] was inactive.
Consider `CCCCCCCCCCCCOS(=O)(=O)O`, for which the call in assay [2], in assay [3], in [4], in assay [5], in assay [7] and in assay [8] was inactive. Also, the concentration at half-maximal activity (AC50) in assay [6] is 77.2 µM (active); in [10] it was 86.2 µM (active).
